Experimental data taken from PubChem BioAssay AID434959 (Broad Institute, 2010).
Hit rate of the full screen: of about 30,000 compounds, about 110 (0.37%) were called active. This is one part of a sample in which actives are shown more often than they occur. A number with no mark means an inactive call.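 Rule for the calls: active = delta delta Cp rounded down to an integer at or above 3, about 3 SD of DMSO wells; inactive = the rest.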

Assay: inhibitors of YB-1 gene expression, primary screen, cell-based, fluorescence (AID 434959);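 note: higher means less YB-1 transcript or more CDIP transcript relative to DMSO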
Conditions: U2OS, qRT-PCR YB-1 vs CDIP delta delta Cp, 16 h; stronger effect = higher value; zero = DMSO, each unit about twofold

Row | Compound | delta Cp (YB-1 minus CDIP)
1 | COc1ccc2c(c1)C(=O)CC(c1ccccc1)O2 (stereo not drawn) | -0.382
2 | C[C@H]1CN([C@@H](C)CO)C(=O)c2cccc(NC(=O)Nc3ccc(F)cc3)c2O[C@@H]1CN(C)C(=O)Nc1ccc2c(c1)OCO2 | 1.42
3 | COc1cc([C@H](Cc2ccccc2)NC(C)=O)oc(=O)c1 | 7.24 (active)
4 | O=C(O)CCCCCCC(=O)NN=C1CCCCCC1 | -0.0992
5 | COc1ccc(S(=O)(=O)Nc2ccc3c(c2)CC(=O)N([C@H](C)CO)C[C@H](C)[C@H](CN(C)C(=O)Nc2ccccc2)O3)cc1 | 0.185
6 | C[C@@H]1CN([C@@H](C)CO)C(=O)c2cccc(NC(=O)CCCCCC(=O)Nc3ccccc3N)c2O[C@@H]1CN(C)CC1CCCCC1 | -0.278
7 | C[C@@H]1CN([C@@H](C)CO)C(=O)Cc2cc(NC(=O)C3CCCCC3)ccc2O[C@@H]1CN(C)Cc1ccc(-c2ccccc2)cc1 | -0.443
8 | COCCOC(=O)N1C(=O)[C@@]2(c3cc(C#CCC(C(=O)OC)C(=O)OC)ccc31)[C@H](c1ccc(OCCO)cc1)N1[C@H](c3ccccc3)[C@H](c3ccccc3)OC(=O)[C@H]1[C@@H]2C(N)=O | -0.585
9 | CC(C)(C)C(=O)CSc1nc2ccccc2c(=O)n1CC1CC1 | -0.316
10 | C[C@@H]1CN([C@H](C)CO)C(=O)c2cc(N(C)C)ccc2O[C@@H]1CN(C)S(C)(=O)=O | -0.194
11 | C[C@@H]1CN([C@H](C)CO)C(=O)c2cccc(NC(=O)c3ccncc3)c2O[C@@H]1CN(C)C | -0.219
12 | COc1cc(/C(C)=C/C(C)=C\C(=O)O)oc(=O)c1C | -0.492
13 | C[C@H](CO)N1C[C@H](C)[C@@H](CN(C)Cc2ccc3c(c2)OCO3)OCc2cnnn2CCCC1=O | -0.135
14 | Cc1onc(-c2c(Cl)cccc2Cl)c1C(=O)N=S(C)(C)=O | -0.447
15 | O=C1C2CC3CC1CC(C(=O)O)(C3)C2 | 0.106
16 | COc1ccc(-c2cnc3c(c2)C(=O)N([C@H](C)CO)C[C@H](C)[C@H](CN(C)S(=O)(=O)c2ccccc2)O3)cc1 | 0.828
17 | C[C@H]1CN([C@@H](C)CO)C(=O)Cc2cc(NC(=O)Cc3ccccc3)ccc2O[C@H]1CN(C)S(=O)(=O)c1ccc(Cl)cc1 | -0.43
18 | C[C@H](CO)N1C[C@H](C)[C@H](CN(C)CC2CC2)Oc2ccc(NS(=O)(=O)c3ccccc3)cc2CC1=O | -0.128
